Here are results for 18 compounds from PubChem BioAssay (EPA / NIEHS).

For assay [1], the target named is Bile acid receptor (Homo sapiens) (UniProt Q96RI1). Put plainly: OT_FXR_FXRSRC1_0480: Odyssey Thera (OT) 8-hour HEK293T Protein-Complementation Assay for Farnesoid X receptor/SRC-1 Co-activator (AID 2283383). Summed up:
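Co-activator recruitment to FXR was measured in living HEK293T cells, where interaction of the two fused partners restored an active fluorescent reporter. Signal gain after 8 h treatment was referenced to DMSO.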

Assay [2] has as its target Retinoic acid receptor RXR-alpha (Homo sapiens) (UniProt P19793). The assay is described as follows: OT_NURR1_NURR1RXRa_0480: Odyssey Thera (OT) 8-hour HEK293T Protein Complementation Assay for Nurr1/retinoid X receptor (RXR) (AID 2283385). Summed up: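 Compounds are applied to HEK293T cells carrying Nurr1 and RXRα linked to reporter fragments. After 8 h, fluorescence intensity reports heterodimer formation, with DMSO as baseline.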

The target is the same in assay [3]. The assay is described as follows: OT_NURR1_NURR1RXRa_1440: Odyssey Thera (OT) 24-hour HEK293T Protein Complementation Assay for Nurr1/retinoid X receptor (RXR) (AID 2283386). The method in brief:
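Measured as fluorescence from a reconstituted split reporter, this 24 h HEK293T complementation assay scores compound-induced gain of Nurr1/RXRα association relative to DMSO.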

For assay [4], the target named is Peroxisome proliferator-activated receptor gamma (Homo sapiens) (UniProt P37231). Put plainly: OT_PPARg_PPARgSRC1_0480: Odyssey Thera (OT) 8-hour Protein-Complementation Assay for Peroxisome Proliferator-activated Receptor Gamma / SRC-1 Co-activator (AID 2283387).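 Further: nuclear to cytoplasmic split Venus YFP fluorescence ratio reporting PPARg SRC-1 interaction.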 The method in brief:
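HEK293T transiently transfected with PPARg and SRC-1 fused to Venus YFP fragments, compounds 8 h at 37C. Fixed, Draq5-stained cells imaged; nuclear/cytoplasmic 488 nm fluorescence ratio over at least 350 cells per image; gain fitted versus DMSO.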

For assay [5] the target is unchanged. Put plainly: OT_PPARg_PPARgSRC1_1440: Odyssey Thera (OT) 24-hour Protein-Complementation Assay for Peroxisome Proliferator-activated Receptor Gamma/ SRC-1 Co-activator (AID 2283388). Summed up:
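Readout: nuclear-to-cytoplasmic 488 nm fluorescence ratio, ≥350 cells per image, 8 images per well, after 24 h compound exposure of HEK293T expressing PPARg/SRC-1 split-YFP fusions. Activity fitted in positive direction against DMSO.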

Assay [6] can be described thus: CEETOX_H295R_11DCORT: CeeTox H295R High-throughput Steroidogenesis Assay for 11-Deoxycortisol (11DCORT) (AID 2283432; active means hit-call score of the fitted dose curve at least 0.9, where 1 is the maximum; inactive means score below 0.9;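 on AC50: human adrenal H295R cells prestimulated with 10 µM forskolin for 48 h; 11-deoxycortisol secreted into the medium measured by LC-MS/MS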). The conditions noted are these: actives raise or lower the signal. The method in brief:
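H295R cells prestimulated 48 h with 10 uM forskolin, then exposed 48 h to chemical in 0.1% DMSO. 11-Deoxycortisol in medium quantified by HPLC-MS/MS after MTBE extraction; bidirectional fit versus DMSO. MTT viability read in same wells.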

Assay [7] can be described thus: CEETOX_H295R_OHPREG: CeeTox H295R High-throughput Steroidogenesis Assay for OH-Pregnenolone (OHPREG) (AID 2283434; active means hit-call score of the fitted dose curve at least 0.9, where 1 is the maximum; inactive means score below 0.9). The conditions noted are these: actives raise or lower the signal. Summed up:
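Hormone levels in spent medium were measured by tandem mass spectrometry following liquid-liquid extraction. Cells (H295R) had been forskolin-stimulated (10 uM, 48 h) before a 48 h chemical exposure at 0.1% DMSO, with activity fitted in both directions against DMSO.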

Assay [8] in a line: CEETOX_H295R_OHPROG: CeeTox H295R High-throughput Steroidogenesis Assay for OH-Progesterone (OHPROG) (AID 2283435; active means hit-call score of the fitted dose curve at least 0.9, where 1 is the maximum; inactive means score below 0.9;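 on AC50: human adrenal H295R cells primed 48 h with 10 µM forskolin; 17alpha-hydroxyprogesterone secreted into medium measured by HPLC-MS/MS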). The settings on record: actives raise or lower the signal. Summed up: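 Secreted 17alpha-hydroxyprogesterone is read by tandem MS from media of forskolin-primed H295R cells dosed with chemical for 48 h. Activity is fitted in both directions against DMSO baseline; cytotoxic concentrations are re-tested diluted.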

A short description of assay [9]: CEETOX_H295R_CORTIC: CeeTox H295R High-throughput Steroidogenesis Assay for Corticosterone (CORTIC) (AID 2283437; active means hit-call score of the fitted dose curve at least 0.9, where 1 is the maximum; inactive means score below 0.9;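 further: corticosterone secreted into medium quantified by mass spectrometry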). The conditions noted are these: actives raise or lower the signal. Summed up:
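Corticosterone secreted into medium is measured by reverse-phase HPLC with tandem MS following liquid-liquid extraction. Cells are forskolin-stimulated (10 uM, 48 h) before 48 h test exposure; activity fitted in both directions against DMSO.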

A short description of assay [10]: CEETOX_H295R_CORTISOL: CeeTox H295R High-throughput Steroidogenesis Assay for Cortisol (AID 2283438; active means hit-call score of the fitted dose curve at least 0.9, where 1 is the maximum; inactive means score below 0.9;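 further: cortisol secreted into medium quantified by LC-MS/MS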). The conditions noted are these: actives raise or lower the signal. The method in brief: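 Human adrenocortical H295R cells (passage ≤10) received test chemicals for 48 h after forskolin priming. Secreted cortisol was measured by LC-MS/MS.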
Assay [11] in a line: CEETOX_H295R_DOC: CeeTox H295R High-throughput Steroidogenesis Assay for DOC (AID 2283439; active means hit-call score of the fitted dose curve at least 0.9, where 1 is the maximum; inactive means score below 0.9). The settings on record: actives raise or lower the signal. The method in brief:
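Secreted DOC was quantified from H295R media by HPLC-MS/MS after 48 h chemical exposure following 48 h forskolin (10 uM) prestimulation. Values were fitted in both directions relative to DMSO, the negative control and baseline.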

Assay [12] is described as follows: CEETOX_H295R_PROG: CeeTox H295R High-throughput Steroidogenesis Assay for Progesterone (PROG) (AID 2283442; active means hit-call score of the fitted dose curve at least 0.9, where 1 is the maximum; inactive means score below 0.9;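 on AC50: human H295R adrenal cells primed with 10 µM forskolin before dosing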). The settings on record: actives raise or lower the signal. Summed up:
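Progesterone read-out: HPLC-MS/MS on MTBE extracts of conditioned medium after 48 h chemical exposure of forskolin-primed (10 uM, 48 h) H295R cells. Gain or loss of signal was fitted relative to DMSO baseline.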

Read-out in assay [13]: Tumor necrosis factor receptor superfamily member 6 (Homo sapiens) (UniProt P25445)
The assay is described as follows: LTEA_HepaRG_FAS: Life Technologies and Expression Analysis (LTEA) Assay for Fas cell surface death receptor (FAS) using HepaRG (AID 2283447; active means hit-call score of the fitted dose curve at least 0.9, where 1 is the maximum; inactive means score below 0.9). The settings on record: mRNA level, 48 h; actives raise or lower the signal. The method in brief:
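FAS transcript level was measured by TaqMan qRT-PCR against three housekeeping genes after 48 h chemical exposure. Cells were HepaRG, 0.5% DMSO vehicle, with a top concentration of 100 uM and half-log dilutions over eight points, in duplicate.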

Read-out in assay [14]: Fatty acid synthase (Homo sapiens) (UniProt P49327)
Put plainly: LTEA_HepaRG_FASN: Life Technologies and Expression Analysis (LTEA) Assay for Fatty Acid Synthase (FASN) using HepaRG (AID 2283448; active means hit-call score of the fitted dose curve at least 0.9, where 1 is the maximum; inactive means score below 0.9). The conditions noted are these: mRNA level, 48 h; actives raise or lower the signal. The method in brief:
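Transcript-level assay: HepaRG liver cells are treated for 48 h across an eight-point range topping at 100 uM, and FASN mRNA, normalized to three housekeeping genes, is compared with DMSO controls in both directions.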

Read-out in assay [15]: Cyclin D2 (CCND2), CCND2 (gene 894)
Put plainly: LTEA_HepaRG_CCND2: Life Technologies and Expression Analysis (LTEA) Assay for Cyclin D2 (CCND2) using HepaRG (AID 2283449; active means hit-call score of the fitted dose curve at least 0.9, where 1 is the maximum; inactive means score below 0.9). The settings on record: mRNA level, 48 h; actives raise or lower the signal. Summed up:
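Read-out is CCND2 mRNA level measured by qRT-PCR in human HepaRG liver cells and normalised to three housekeeping genes. Chemicals were applied for 48 h at up to 100 uM, with gain or loss fitted relative to 0.5% DMSO.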

Read-out in assay [16]: Cyclin Dependent Kinase Inhibitor 1A (CDKN1A), CDKN1A (gene 1026)
Put plainly: LTEA_HepaRG_CDKN1A: Life Technologies and Expression Analysis (LTEA) Assay for Cyclin Dependent Kinase Inhibitor 1A (CDKN1A) using HepaRG (AID 2283450; active means hit-call score of the fitted dose curve at least 0.9, where 1 is the maximum; inactive means score below 0.9). The conditions noted are these: mRNA level, 48 h; actives raise or lower the signal. Summed up:
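HepaRG, 48 h dosing, 8-pt half-log series from 100 uM top, 0.5% DMSO vehicle, duplicates. Readout: TaqMan qRT-PCR of CDKN1A transcript, housekeeping-normalized (ACTB, GAPDH, POLR2A). Up/down curve fit relative to DMSO.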

Assay [17] can be described thus: CEETOX_H295R_ESTRADIOL: CeeTox H295R High-throughput Steroidogenesis Assay for Estradiol (AID 2283440; active means hit-call score of the fitted dose curve at least 0.9, where 1 is the maximum; inactive means score below 0.9;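 further: estradiol secreted into medium quantified by LC-MS/MS after dansyl derivatisation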). The conditions noted are these: actives raise or lower the signal. The method in brief:
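H295R, 48 h forskolin (10 uM) prestim → 48 h compound, 0.1% DMSO final. Estradiol in medium: MTBE extraction, dansyl chloride derivatization, LC-MS/MS. Fit bidirectional vs DMSO baseline; MTT viability in same wells.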

The nature of assay [18]: CEETOX_H295R_ESTRONE: CeeTox H295R High-throughput Steroidogenesis Assay for Estrone (AID 2283441; active means hit-call score of the fitted dose curve at least 0.9, where 1 is the maximum; inactive means score below 0.9;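 further: estrone secreted into medium measured by LC-MS/MS after dansyl derivatization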). The settings on record: actives raise or lower the signal. The method in brief: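 H295R cells; 48 h forskolin (10 uM) prestimulation; 48 h compound exposure, 0.1% DMSO final. Medium estrone: MTBE extraction, dansyl derivatization, HPLC-MS/MS. Bidirectional fit vs DMSO.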

Values joined by “and” are separate entries in the source; they are usually repeats but may differ in a detail not shown here. Equal values may be shown once. Inconclusive results are not listed. Some compounds were tested as several samples or in several runs, with calls that do not always agree. Active and inactive are the calls of the source. How the source made its calls, unless noted: active means hit-call score of the fitted dose curve at least 0.9, where 1 is the maximum; inconclusive means response in the unintended direction; inactive means score below 0.9.

Sequence of Peroxisome proliferator-activated receptor gamma (Homo sapiens) (P37231 whole entry, looked up, the tested form may be a part): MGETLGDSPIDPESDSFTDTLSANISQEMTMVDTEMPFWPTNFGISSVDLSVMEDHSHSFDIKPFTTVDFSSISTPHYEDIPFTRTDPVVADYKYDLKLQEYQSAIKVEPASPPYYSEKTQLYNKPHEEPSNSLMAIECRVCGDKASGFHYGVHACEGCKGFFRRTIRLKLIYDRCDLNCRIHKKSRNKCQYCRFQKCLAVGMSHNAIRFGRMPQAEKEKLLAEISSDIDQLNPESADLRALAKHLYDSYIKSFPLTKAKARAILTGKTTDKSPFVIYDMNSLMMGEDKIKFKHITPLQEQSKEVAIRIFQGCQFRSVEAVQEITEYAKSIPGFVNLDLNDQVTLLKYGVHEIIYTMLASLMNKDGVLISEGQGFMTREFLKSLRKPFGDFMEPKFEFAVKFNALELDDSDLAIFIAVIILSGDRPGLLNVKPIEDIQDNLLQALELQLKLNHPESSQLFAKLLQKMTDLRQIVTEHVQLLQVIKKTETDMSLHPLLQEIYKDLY
Sequence of Fatty acid synthase (Homo sapiens) (P49327 whole entry, looked up): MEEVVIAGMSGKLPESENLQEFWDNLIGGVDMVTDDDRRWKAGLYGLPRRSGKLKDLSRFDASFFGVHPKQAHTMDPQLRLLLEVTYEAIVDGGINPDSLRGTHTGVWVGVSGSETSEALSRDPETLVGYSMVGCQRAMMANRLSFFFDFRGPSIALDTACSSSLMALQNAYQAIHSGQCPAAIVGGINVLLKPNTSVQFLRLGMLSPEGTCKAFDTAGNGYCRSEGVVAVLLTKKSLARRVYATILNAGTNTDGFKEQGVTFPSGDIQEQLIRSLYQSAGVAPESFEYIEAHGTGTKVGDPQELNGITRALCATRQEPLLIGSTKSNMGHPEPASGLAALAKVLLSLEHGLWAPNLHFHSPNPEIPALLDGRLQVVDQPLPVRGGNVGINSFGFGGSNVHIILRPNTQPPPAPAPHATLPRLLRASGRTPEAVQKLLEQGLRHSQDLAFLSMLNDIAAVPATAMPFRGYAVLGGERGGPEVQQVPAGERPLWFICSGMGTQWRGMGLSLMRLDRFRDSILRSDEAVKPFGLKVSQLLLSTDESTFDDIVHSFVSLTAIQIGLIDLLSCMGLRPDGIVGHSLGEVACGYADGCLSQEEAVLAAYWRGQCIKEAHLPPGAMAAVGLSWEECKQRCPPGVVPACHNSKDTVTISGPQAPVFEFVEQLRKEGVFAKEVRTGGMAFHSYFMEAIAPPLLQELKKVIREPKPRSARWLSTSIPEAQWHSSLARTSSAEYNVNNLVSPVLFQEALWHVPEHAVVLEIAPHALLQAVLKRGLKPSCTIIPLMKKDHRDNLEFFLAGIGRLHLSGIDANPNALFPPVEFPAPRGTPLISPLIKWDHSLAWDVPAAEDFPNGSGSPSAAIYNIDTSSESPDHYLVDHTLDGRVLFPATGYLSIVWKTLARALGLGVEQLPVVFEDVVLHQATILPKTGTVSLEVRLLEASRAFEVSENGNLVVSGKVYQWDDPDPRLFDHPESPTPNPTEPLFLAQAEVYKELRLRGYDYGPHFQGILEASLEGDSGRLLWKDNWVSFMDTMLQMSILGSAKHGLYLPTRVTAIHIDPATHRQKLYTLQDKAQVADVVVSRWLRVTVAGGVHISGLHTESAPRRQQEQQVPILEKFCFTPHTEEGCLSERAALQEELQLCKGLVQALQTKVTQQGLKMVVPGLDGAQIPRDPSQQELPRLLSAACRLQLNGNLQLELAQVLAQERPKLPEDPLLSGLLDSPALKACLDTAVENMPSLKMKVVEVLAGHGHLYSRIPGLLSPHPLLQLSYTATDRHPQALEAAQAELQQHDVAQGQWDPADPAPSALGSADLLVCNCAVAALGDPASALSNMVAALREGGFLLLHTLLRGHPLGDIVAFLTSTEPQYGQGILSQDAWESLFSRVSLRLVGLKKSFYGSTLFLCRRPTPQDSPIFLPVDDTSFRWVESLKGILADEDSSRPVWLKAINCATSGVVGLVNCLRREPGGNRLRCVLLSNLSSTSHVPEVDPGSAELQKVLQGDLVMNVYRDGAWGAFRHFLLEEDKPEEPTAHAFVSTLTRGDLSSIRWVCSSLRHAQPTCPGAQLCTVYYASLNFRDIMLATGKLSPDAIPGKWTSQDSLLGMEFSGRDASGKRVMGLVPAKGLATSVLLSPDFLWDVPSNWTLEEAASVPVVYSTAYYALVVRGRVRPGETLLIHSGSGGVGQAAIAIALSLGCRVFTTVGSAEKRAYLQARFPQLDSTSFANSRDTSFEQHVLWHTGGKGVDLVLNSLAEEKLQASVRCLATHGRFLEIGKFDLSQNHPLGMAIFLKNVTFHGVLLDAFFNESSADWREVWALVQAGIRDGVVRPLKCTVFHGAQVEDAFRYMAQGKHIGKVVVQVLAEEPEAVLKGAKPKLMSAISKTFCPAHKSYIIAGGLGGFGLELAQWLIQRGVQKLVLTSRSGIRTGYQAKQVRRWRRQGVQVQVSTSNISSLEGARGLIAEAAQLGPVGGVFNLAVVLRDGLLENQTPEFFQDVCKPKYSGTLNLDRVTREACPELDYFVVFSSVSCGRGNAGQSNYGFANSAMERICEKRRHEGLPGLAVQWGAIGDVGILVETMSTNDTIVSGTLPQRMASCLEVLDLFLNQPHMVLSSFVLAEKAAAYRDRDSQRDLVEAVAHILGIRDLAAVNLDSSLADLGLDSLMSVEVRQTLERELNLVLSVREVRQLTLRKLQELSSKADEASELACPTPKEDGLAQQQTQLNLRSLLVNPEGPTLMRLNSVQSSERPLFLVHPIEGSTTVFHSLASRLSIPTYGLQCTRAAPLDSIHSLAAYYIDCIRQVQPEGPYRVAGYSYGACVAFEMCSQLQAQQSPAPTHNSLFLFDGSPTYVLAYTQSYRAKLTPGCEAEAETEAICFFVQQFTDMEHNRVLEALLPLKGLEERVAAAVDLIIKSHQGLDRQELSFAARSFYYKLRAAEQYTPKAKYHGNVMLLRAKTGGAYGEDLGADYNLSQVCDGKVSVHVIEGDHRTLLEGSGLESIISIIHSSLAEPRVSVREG
Sequence of Retinoic acid receptor RXR-alpha (Homo sapiens) (P19793 whole entry, looked up, the tested form may be a part): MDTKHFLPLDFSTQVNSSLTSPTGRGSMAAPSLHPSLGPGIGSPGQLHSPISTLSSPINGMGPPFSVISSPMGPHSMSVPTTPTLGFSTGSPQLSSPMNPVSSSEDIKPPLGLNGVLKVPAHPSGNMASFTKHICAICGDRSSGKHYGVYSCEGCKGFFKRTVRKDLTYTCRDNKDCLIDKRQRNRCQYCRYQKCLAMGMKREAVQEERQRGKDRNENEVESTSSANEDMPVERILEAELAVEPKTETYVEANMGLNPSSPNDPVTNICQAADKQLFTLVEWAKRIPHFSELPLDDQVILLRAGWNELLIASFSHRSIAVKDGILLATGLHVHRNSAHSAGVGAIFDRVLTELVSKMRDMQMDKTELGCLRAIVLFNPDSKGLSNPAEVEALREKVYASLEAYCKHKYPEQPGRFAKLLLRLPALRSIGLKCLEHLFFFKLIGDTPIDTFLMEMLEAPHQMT
Sequence of Bile acid receptor (Homo sapiens) (Q96RI1 whole entry, looked up, the tested form may be a part): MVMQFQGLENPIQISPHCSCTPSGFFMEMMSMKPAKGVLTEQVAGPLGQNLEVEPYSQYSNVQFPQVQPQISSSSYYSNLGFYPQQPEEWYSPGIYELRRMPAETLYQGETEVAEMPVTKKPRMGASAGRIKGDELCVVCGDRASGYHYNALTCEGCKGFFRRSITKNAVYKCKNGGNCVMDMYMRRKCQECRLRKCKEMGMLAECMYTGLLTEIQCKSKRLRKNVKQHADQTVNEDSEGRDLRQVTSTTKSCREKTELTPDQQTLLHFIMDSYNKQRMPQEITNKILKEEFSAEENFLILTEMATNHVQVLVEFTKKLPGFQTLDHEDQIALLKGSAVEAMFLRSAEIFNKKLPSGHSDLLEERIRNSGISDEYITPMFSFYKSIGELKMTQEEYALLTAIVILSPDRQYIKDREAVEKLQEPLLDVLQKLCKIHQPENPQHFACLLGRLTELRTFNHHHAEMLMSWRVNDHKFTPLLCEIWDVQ

In the case of `CCCCCCCCCO`, the compound was classed as inactive in [1], in assay [2], in assay [3], in [4] and in assay [5].
Take `COc1ccccc1O`: the call in assay [1], in assay [2], in assay [3], in assay [4] and in assay [5] was inactive.
With `CC(C)C(=O)c1ccccc1`, the result in assay [2], in assay [3], in assay [4] and in [5] was inactive.
Consider `CNC(=C[N+](=O)[O-])NCCSCc1ccc(CN(C)C)o1`, for which the outcome in assay [2], in assay [3], in [4] and in assay [5] was inactive.
Consider `C1CCCNCC1`, for which the outcome in assay [2], in assay [3], in assay [4] and in assay [5] was inactive.
`CC/C(=C(\c1ccccc1)c1ccc(OCCN(C)C)cc1)c1ccccc1`: the AC50 in assay [2] was 11500 nM (active); in assay [3] it was 10.4 µM (active) and 11.5 µM (active); in assay [6], 136 nM (active); in [7] it was 311 nM (active); in [8] it was 161 nM (active); in assay [11], 222 nM (active). The AC50 is 141 nM (active) in [12] and 71400 nM (active) in assay [13]. The result in assay [4], in assay [5], in assay [6], in assay [7], in assay [8] and in [9] was inactive. Moreover, the outcome in assay [10], in assay [11], in assay [12], in assay [13], in [14] and in assay [15] was inactive. Moreover, the result in assay [16] was inactive.
`C=C(C)C(N)=O`: the result in assay [2], in [3], in [4], in assay [5], in [13] and in assay [14] was inactive. Further, the call in assay [15] and in assay [16] was inactive.
In the case of `C=C(C)C(=O)OCCC(C)OC(=O)C(=C)C` (configuration not stated), the outcome in assay [2], in assay [3], in assay [4] and in assay [5] was inactive.
With `C=CC(O)CCCCC` (configuration not stated), the compound was called inactive in [2], in assay [3], in assay [4] and in [5].
With `CCCO`, the compound was called inactive in assay [2], in assay [3], in assay [4] and in assay [5].
For the compound `CCCCCCCCOC(C)=O`, the outcome in [2], in [3], in assay [4] and in assay [5] was inactive.
Consider `CCCCCC1C(=O)CCC1CC(=O)OC` (configuration not stated), for which the result in assay [2], in [4] and in [5] was inactive.
Take `CC(O)CN` (configuration not stated): the outcome in [2], in assay [3], in [4] and in [5] was inactive.
With `CCCCCCCCCCCCN1CCOCC1`, the AC50 in assay [2] was 73600 nM (active); in assay [3], 80.4 µM (active); in assay [6] it was 559 nM (active); in assay [7], 645 nM (active); in [8], 1860 nM (active); in [11] it was 549 nM (active). The half-maximal activity concentration (AC50) in [12] is 304 nM (active). The compound was called inactive in [4], in [5], in assay [9], in [10], in [17] and in assay [18].
Consider `CC(=O)c1ccc(O)cc1`, for which the result in [2], in assay [3], in [4] and in [5] was inactive.
`NC(N)=S`: the call in [2], in assay [3], in assay [4] and in [5] was inactive.
Regarding `COc1ccc(OC)cc1`, the call in assay [2], in assay [3], in assay [4] and in assay [5] was inactive.
As to `COC(=O)c1ccc(C(=O)OC)cc1`, the outcome in assay [2], in [3], in assay [4], in assay [5], in [13] and in assay [14] was inactive. Also, the compound was called inactive in assay [15] and in assay [16].
